These results are taken from PubChem BioAssay.

Structures are written as SMILES. Active and inactive are the calls of the source.

Assay [1] relates to Plasmodium falciparum Sir2 (PF13_0152, Sir2A). The assay is described as follows: Plasmodium falciparum Sir2A binding compounds – biochemical, small-molecule microarray, 635 nm fluorescence, primary screen (AID 1098).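 Also: score merges spot fluorescence intensity with its signal-to-noise ratio.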 The note with it: fluorescence 635 nm, higher = more signal.
Assay [2] in a line: probe aDKK1 binding to arrayed compounds – biochemical, biotinylated probe, 635/667 nm fluorescence, primary screen (AID 1099).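 Also: score merges 667nm spot fluorescence with signal to noise across triplicate slides.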 Particulars: small-molecule microarray, higher = more signal.
Assay [3] is described as follows: probe aCHRDL2 binding to arrayed compounds – biochemical, biotinylated probe, 635/667 nm fluorescence, primary screen (AID 1100). Particulars: small-molecule microarray, higher = more signal.
A short description of assay [4]: change in splice reporter luminescence, either direction, cell-based, HEK293, spliceosome inhibition project, primary screen (AID 1101).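 Also: HEK293 cells carrying a splicing-competent luciferase reporter gene; test concentration not given here.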 The note with it: HEK293 splicing luciferase reporter, 24 h, higher = more signal, called active from +8 up or from −8 down. Background: A reporter such as luciferase makes a cellular process visible.
Assay [5] concerns the target Fibroblast growth factor 10 (Homo sapiens) (UniProt O15520). The assay is described as follows: compounds binding fibroblast growth factor 10 – biochemical, small-molecule microarray, 635 nm fluorescence, primary screen (AID 1102). Particulars: FGF10 binding, fluorescence 635 nm, higher = more signal.
Assay [6] has as its system glycogen synthase kinase-3 (GSK3A per assay name; protocol says GSK3B). The assay is described as follows: compounds binding glycogen synthase kinase-3 – biochemical, small-molecule microarray, 635 nm fluorescence, GSK3A, primary screen (AID 1103). Also: the record names both GSK3A and GSK3B. Particulars: fluorescence 635 nm, higher = more signal.
In assay [7] the target is Epidermal growth factor receptor (Homo sapiens) (UniProt P00533). The assay is described as follows: compounds binding epidermal growth factor receptor – biochemical, small-molecule microarray, 635 nm fluorescence, primary screen (AID 1104).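 Also: score merges 667 nm emission intensity with spot signal to noise over triplicate slides.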 The note with it: EGFR binding, higher = more signal.
The target of assay [8] is Follistatin-related protein 3 (Homo sapiens) (UniProt O95633). The assay is described as follows: compounds binding follistatin-related protein 3 – biochemical, small-molecule microarray, 635 nm fluorescence, primary screen (AID 1105).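 Also: score merges emission near 667 nm and signal to noise per printed spot across three slides.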 The note with it: FSTL3 binding, higher = more signal.
Assay [9] concerns the target Dickkopf-related protein 1 (Homo sapiens) (UniProt O94907). The assay is described as follows: small molecules binding DKK1 protein – biochemical, small-molecule microarray, 635 nm fluorescence scan, primary screen (AID 1106).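 Also: score merges emission near 667 nm with signal to noise over three replicate slides.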 The note with it: higher = more signal.
For assay [10], the system named is Inhibin beta A chain (activin A). The assay is described as follows: small molecules binding activin A – biochemical, small-molecule microarray, 635 nm fluorescence scan, primary screen (AID 1107).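 Also: mouse activin A protein probed at 4.33 µg/mL on printed slides; score merges bound-protein fluorescence near 667 nm with spot signal-to-noise.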 The note with it: INHBA, higher = more signal.
In assay [11] the test system is Human papillomavirus type 1a protein E7 (residues 44-93). The assay is described as follows: small molecules binding HPV E7 44-93 – biochemical, small-molecule microarray, residues 44-93, 635 nm fluorescence, primary screen (AID 1108).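 Also: E7 fragment applied at 1 µg/mL in TBST for 1 h at 4 C; score combines spot fluorescence with its signal to noise ratio.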 Particulars: fluorescence 635 nm, higher = more signal.
The nature of assay [12]: hepatitis C replication reporter changes, two-sided – Huh7 cells, luciferase reporter, HCV replication inhibitor project, primary screen (AID 1109).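 Also: huh7 hepatoma cells harbouring a luciferase neomycin HCV replicon reporter; luciferase luminescence as measure of HCV replicon replication; test concentration not given here.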 The note with it: Huh7 HCV replicon luciferase reporter, 48 h; higher = more signal.
Assay [13] has as its target Left-right determination factor 2 (Homo sapiens) (UniProt O00292). The assay is described as follows: small molecules binding LEFTY2 protein – biochemical, small-molecule microarray, 635 nm fluorescence scan, primary screen (AID 1110). The note with it: higher = more signal.
For assay [14], the target named is Calmodulin-1 (Homo sapiens) (UniProt P0DP23). The assay is described as follows: small molecules binding calmodulin-1 with EGTA – biochemical, small-molecule microarray, Cy5-labelled CALM1, profiling panel (AID 1111).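 Also: labelled calmodulin applied in Tris saline Tween buffer holding calcium plus EGTA and DTT.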 The note with it: Cy5-CALM1 binding fluorescence, higher = more signal.
Assay [15] shares this target. The assay is described as follows: small molecules binding Ca-loaded calmodulin-1 – biochemical, small-molecule microarray, Cy5-labelled CALM1, plus calcium, artefact control for SMM control-protein annotation, profiling panel (AID 1112).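 Also: score merges spot fluorescence with signal to noise from triplicate slides.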 Particulars: Cy5-CALM1 binding fluorescence, higher = more signal.
Assay [16] is described as follows: probe aWnt5a binding to arrayed compounds – biochemical, biotinylated probe, 635/667 nm fluorescence, primary screen (AID 1113).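 Also: score merges 667 nm fluorescence intensity with signal-to-noise per printed feature.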 Particulars: small-molecule microarray, higher = more signal.
The nature of assay [17]: probe aShh binding to arrayed compounds – biochemical, biotinylated probe, 635/667 nm fluorescence, primary screen (AID 1114).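 Also: probe is biotin-labelled aShh protein from a stem cell growth factor screen; measures binding of labelled protein to compounds printed on the slide; score merges feature fluorescence at 667 nm with signal-to-noise.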 Particulars: small-molecule microarray, higher = more signal.
The nature of assay [18]: probe aNog binding to arrayed compounds – biochemical, biotinylated probe, 635/667 nm fluorescence, primary screen (AID 1115).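 Also: probe is biotinylated aNog protein used at 0.15 µg/mL for 1 h at 4 C; z-score combines 667 nm fluorescence of each spot with its signal to noise.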 The note with it: small-molecule microarray, higher = more signal.
For assay [19], the target named is Torsin-1A-interacting protein 1 (Homo sapiens) (UniProt Q5JTV8). The assay is described as follows: compound microarray binding of lysate hLAP1 – cell lysate, small-molecule microarray, COS7 lysate, 635/667 nm fluorescence, primary screen (AID 1116). The note with it: 635 nm fluorescence, higher = more signal.
For assay [20], the target named is Alpha-bungarotoxin (Bungarus multicinctus) (UniProt P60615). The assay is described as follows: compounds binding labelled alpha-BTX control protein – biochemical, small-molecule microarray, Alexa647 label, 635/667 nm fluorescence, artefact control for SMM control protein annotation, profiling panel (AID 1117). Particulars: alpha-BTX-A647 binding fluorescence, higher = more signal.
Sequence of Alpha-bungarotoxin (Bungarus multicinctus) (P60615 whole entry, looked up): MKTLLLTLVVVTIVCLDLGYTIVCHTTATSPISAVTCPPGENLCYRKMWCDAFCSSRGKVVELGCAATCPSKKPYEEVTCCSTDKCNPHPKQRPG

Sequence of Dickkopf-related protein 1 (Homo sapiens) (O94907 whole entry, looked up): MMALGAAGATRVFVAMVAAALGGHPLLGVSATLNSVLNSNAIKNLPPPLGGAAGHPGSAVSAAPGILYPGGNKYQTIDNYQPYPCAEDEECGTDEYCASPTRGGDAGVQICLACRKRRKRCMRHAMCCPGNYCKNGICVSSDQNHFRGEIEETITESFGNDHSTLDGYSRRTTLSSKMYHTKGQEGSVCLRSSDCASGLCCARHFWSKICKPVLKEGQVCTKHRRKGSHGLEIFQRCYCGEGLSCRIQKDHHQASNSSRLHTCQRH
Sequence of Torsin-1A-interacting protein 1 (Homo sapiens) (Q5JTV8 whole entry, looked up): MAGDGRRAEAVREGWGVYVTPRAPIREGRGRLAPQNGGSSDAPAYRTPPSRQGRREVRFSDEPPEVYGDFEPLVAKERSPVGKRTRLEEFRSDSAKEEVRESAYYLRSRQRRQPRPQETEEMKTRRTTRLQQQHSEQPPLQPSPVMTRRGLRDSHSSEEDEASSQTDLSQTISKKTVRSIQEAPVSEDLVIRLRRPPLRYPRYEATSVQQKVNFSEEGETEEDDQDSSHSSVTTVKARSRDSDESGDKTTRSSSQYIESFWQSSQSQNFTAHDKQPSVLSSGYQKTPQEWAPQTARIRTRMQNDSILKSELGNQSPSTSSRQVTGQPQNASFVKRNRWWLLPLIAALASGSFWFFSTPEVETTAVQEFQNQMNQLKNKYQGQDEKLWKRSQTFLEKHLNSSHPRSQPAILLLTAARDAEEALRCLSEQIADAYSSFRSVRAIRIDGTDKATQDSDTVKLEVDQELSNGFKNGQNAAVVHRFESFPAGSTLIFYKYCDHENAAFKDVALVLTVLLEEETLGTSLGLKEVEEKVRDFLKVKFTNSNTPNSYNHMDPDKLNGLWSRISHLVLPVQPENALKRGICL
Sequence of Fibroblast growth factor 10 (Homo sapiens) (O15520 whole entry, looked up): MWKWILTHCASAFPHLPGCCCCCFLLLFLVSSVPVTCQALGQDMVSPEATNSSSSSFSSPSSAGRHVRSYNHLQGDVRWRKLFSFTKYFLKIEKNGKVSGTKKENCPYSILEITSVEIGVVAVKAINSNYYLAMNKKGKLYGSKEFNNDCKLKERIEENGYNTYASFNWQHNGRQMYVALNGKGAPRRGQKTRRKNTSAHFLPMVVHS
Sequence of Left-right determination factor 2 (Homo sapiens) (O00292 whole entry, looked up): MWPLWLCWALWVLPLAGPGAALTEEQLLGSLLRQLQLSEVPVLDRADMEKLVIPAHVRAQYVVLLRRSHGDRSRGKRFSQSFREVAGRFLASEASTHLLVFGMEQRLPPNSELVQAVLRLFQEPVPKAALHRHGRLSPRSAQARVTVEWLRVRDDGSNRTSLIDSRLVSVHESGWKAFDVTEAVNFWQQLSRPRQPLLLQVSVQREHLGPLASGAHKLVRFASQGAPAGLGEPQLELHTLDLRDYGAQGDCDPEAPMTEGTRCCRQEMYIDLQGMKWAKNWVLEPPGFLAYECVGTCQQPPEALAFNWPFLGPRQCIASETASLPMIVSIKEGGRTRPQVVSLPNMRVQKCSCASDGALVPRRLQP
Sequence of Follistatin-related protein 3 (Homo sapiens) (O95633 whole entry, looked up): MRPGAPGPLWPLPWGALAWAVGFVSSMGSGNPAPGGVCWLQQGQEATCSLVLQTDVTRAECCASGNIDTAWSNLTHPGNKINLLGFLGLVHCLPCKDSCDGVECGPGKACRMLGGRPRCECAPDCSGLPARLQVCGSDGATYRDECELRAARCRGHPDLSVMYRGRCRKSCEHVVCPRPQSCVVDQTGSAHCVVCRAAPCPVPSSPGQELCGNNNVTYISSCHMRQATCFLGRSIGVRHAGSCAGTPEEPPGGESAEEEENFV
Sequence of Epidermal growth factor receptor (Homo sapiens) (P00533 whole entry, looked up): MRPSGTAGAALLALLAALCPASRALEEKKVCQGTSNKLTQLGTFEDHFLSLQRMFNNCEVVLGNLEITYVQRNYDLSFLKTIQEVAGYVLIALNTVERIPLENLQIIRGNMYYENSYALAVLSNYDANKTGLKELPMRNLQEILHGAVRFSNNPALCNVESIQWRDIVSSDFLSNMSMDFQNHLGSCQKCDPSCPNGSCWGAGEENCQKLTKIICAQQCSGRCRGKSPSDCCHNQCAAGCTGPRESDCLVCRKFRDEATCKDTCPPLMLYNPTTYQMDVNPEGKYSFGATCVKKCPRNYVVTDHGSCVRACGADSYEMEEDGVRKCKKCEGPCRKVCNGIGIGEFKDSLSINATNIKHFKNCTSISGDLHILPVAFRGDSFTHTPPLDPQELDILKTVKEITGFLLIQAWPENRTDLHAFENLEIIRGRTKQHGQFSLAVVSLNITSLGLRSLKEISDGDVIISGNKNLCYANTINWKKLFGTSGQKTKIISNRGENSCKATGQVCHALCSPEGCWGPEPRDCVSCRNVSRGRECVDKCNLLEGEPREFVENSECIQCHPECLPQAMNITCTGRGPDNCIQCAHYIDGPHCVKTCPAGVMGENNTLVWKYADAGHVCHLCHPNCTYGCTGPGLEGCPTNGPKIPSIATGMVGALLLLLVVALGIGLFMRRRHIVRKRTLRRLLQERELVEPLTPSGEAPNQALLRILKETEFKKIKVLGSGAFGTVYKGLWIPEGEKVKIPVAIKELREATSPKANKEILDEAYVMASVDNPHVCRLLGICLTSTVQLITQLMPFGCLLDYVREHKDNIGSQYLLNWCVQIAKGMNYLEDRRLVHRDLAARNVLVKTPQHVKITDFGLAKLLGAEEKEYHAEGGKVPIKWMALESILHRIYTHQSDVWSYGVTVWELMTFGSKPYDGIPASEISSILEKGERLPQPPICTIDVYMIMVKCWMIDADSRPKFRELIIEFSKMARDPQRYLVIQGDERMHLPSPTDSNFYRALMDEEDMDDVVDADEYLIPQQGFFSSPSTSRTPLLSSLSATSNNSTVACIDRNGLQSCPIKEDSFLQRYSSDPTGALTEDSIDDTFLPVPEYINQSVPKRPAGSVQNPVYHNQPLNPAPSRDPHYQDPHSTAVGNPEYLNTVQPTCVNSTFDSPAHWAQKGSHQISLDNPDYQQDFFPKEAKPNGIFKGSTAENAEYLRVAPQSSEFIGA

On to `O=C1[C@H]2[C@H]3[C@H](O)[C@H](O)CC(=NOCc4ccccc4)[C@@H]3CC[C@H]2C(=O)N1C1CCCCC1`, for which the composite z-score in assay [1] was 0.991; in assay [2], -0.28; in [3] it was 0.218; in [5], -0.069; in assay [6] it was -0.0273; in assay [7], 0.0374. Also, the composite z-score in assay [8] was -0.0832; in assay [9], -0.484; in assay [10], -0.28; in assay [11], 0.422; in assay [13], -0.102; in [14], -0.161. Moreover, the composite z-score in [15] was -0.408; in [16], -0.206; in assay [17] it was -0.265; in [18], -0.169; in [19], 0.467; in assay [20] it was -0.0059. Also, the z-score was 0.568 (inactive) in [4] and -1.11 in assay [12].
Consider `COCCNC(=O)OCC1CCCC2(CC(OC(=O)NCCc3ccc(F)cc3)CC(CCC(=O)N[C@@H](C)C(=O)OC)O2)O1` (stereo not given in full), for which the composite z-score in assay [1] was 1.16; in assay [2] it was -0.115; in assay [3] it was -0.273; in assay [5] it was 0.842; in [6], 1.26; in assay [7], 0.601. For the same compound, the composite z-score in assay [8] was 1.22; in assay [9] it was 0.932; in assay [10] it was 0.415; in assay [11] it was 1.37; in assay [13] it was 1.02; in assay [14], -0.104. Further, the composite z-score is -0.685 in assay [15]; -0.0643 in assay [16]; -0.0035 in [17]; -0.0827 in [18]; 0.0096 in assay [19]; 0.429 in assay [20]. Besides, the z-score was -1.09 (inactive) in [4] and -0.376 in assay [12].
As for `C=CCOC(=O)[C@H]1[C@@H]2C(=O)O[C@@H](c3ccccc3)[C@@H](c3ccccc3)N2[C@@H](c2ccc(OCCOC(=O)[C@H]3C[C@H]4C(=O)N[C@@H](Cc5ccccc5)C(=O)N4[C@H]3c3ccc(O)cc3)cc2)[C@]12C(=O)Nc1ccccc12`, the composite z-score in assay [1] was 1.4; in assay [2], -0.206; in assay [3], -0.361; in assay [5], 1.15; in assay [6], 1.18; in assay [7] it was 0.892. Further, the composite z-score is 1.22 in assay [8]; 1.06 in assay [9]; -1.01 in [10]; 0.516 in [11]; 0.933 in [13]; 0.743 in assay [14]. The composite z-score in [15] was 0.0731; in assay [16], -0.0735; in [17] it was -0.0709; in assay [18], -0.112; in [19], 0.985; in [20], 1.46. Besides, the values for the z-score in [4] and in assay [12] were 0.72 (inactive) and -1.32, respectively.
Regarding `O=C1[C@H]2[C@H]3[C@H](O)[C@H](O)CC(=NO[C@@H]4O[C@H](CO)[C@@H](O)[C@H](O)[C@H]4O)[C@H]3CC[C@H]2C(=O)N1C1CCCCC1`, the composite z-score in assay [1] is 0.643; in [2], 0.0533; in [3], -0.0589; in [5] it was 0.0041; in assay [6], 0.266; in assay [7] it was -0.0158. Further, the composite z-score in assay [8] was -0.182; in assay [9] it was -0.191; in assay [10] it was -1.65; in assay [11], 1.3; in assay [13], 0.271; in assay [14], -0.0656. Further, the composite z-score is -0.0964 in [15]; -0.0721 in assay [16]; 0.0062 in [17]; 0.604 in assay [18]; 0.129 in assay [19]; 0.0855 in assay [20]. For the same compound, the z-score in assay [4] was -0.381 (inactive); in assay [12] it was 0.524.
In the case of `CC1CC/C=C\[C@H]2OC34C=CCN(C(C)C)C(=O)[C@H]3N(CCCO)C(=O)[C@@H]4C2C(=O)O1` (stereo not given in full), the composite z-score in assay [1] was 1.29; in assay [2] it was -0.268; in [3], 0.0886; in assay [5] it was -0.79; in [6], -0.785; in [7], -1.74. The composite z-score is -1.21 in [8]; -1.23 in [9]; -0.476 in assay [10]; -0.249 in assay [11]; -0.523 in assay [13]; -1.04 in assay [14]. In addition, the composite z-score in assay [15] was 0.271; in [16], -0.184; in [17] it was -0.181; in assay [18], -0.0898; in assay [19], 0.646; in [20] it was -1.54. Besides, the z-score was -0.037 (inactive) in assay [4] and -0.513 in assay [12].
